Experimental data from PubChem BioAssay (Tox21).
Results filed as inconclusive are left out. A call without a number means that no potency is given here. Calls of active or inactive are those of the source. Calls come from the whole dose curve; as a rule, active = well fitted cell-killing curve with a large enough effect in the repeat runs; inconclusive = weak or mixed curves, or effect the other way; inactive = flat fitted curve, though single readings scatter.

How the values were obtained:
[1] = cAMP Responsive Elements (CRE) small molecule antagonists, cell-based qHTS assay: qHTS cell viability counter screen (AID 2060913); note: nearly all actives have a fitted effect of over 40% in size
Method in brief: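 Viability of NKH477-stimulated (0.25 uM final) CRE-bla HEK293T cells is measured by CellTiter-Glo luminescence following 3 hrs compound exposure at 37 C.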

[2] = cAMP Responsive Elements (CRE) small molecule agonists, cell-based qHTS assay: qHTS cell viability counter screen (AID 2060914);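 note: viability read after 3 h of compound exposure; nearly all actives have a fitted effect of over 50% in size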
Method in brief: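 Cytotoxicity counter screen multiplexed with the CRE-bla reporter assay in HEK 293T cells: 3 h compound exposure at 37 °C, followed by CellTiter-Glo luminescence measured in the same wells.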

| SMILES | Potency [1] | Potency [2] |
| --- | --- | --- |
| Oc1ccc(O)cc1 | inactive | inactive |
| O=[N+]([O-])c1ccccc1Nc1ccccc1 | inactive | inactive |
| CCCCOC(=O)[C@H](C)O | inactive | inactive |
| Cc1c(Cl)c(=O)oc2cc(O)ccc12 | inactive | inactive |
| CC(C)=CC=O | inactive | inactive |
| O=C(O)COc1nn(Cc2ccccc2)c2ccccc12 | inactive | inactive |
| COC(=O)N[C@H](C(=O)N[C@@H](Cc1ccccc1)[C@@H](O)CN(Cc1ccc(-c2ccccn2)cc1)NC(=O)[C@@H](NC(=O)OC)C(C)(C)C)C(C)(C)C | inactive | inactive |
| O=C(Oc1ccccc1)c1ccccc1O | inactive | inactive |
| NC(=O)c1ccccc1[N+](=O)[O-] | inactive | inactive |
| CCCCS | inactive | inactive |
| COS(=O)(=O)C(F)(F)F | inactive | inactive |
| CCC(O)OCCCOC (centres undefined) | inactive | inactive |
| c1ccc(SSc2ccccc2)cc1 | inactive | inactive |
| CC1(C)[C@H](C(=O)OCc2cccc(Oc3ccccc3)c2)[C@@H]1C=C(Cl)Cl | inactive | inactive |
| CO[C@@]1(NC(=O)Cc2cccs2)C(=O)N2C(C(=O)O)=C(COC(N)=O)CS[C@@H]21 | inactive | inactive |
| c1ccc2ccccc2c1 | inactive | inactive |
| CCOC(=O)N1CCC(=C2c3ccc(Cl)cc3CCc3cccnc32)CC1 | inactive | inactive |
| Cc1ccc(O)c(N)c1 | inactive | inactive |
| COc1cc(C(=O)N2CCCCCCC2)cc(OC)c1OC | inactive | inactive |
| Cc1ccc(-c2ncc(Cl)cc2-c2ccc(S(C)(=O)=O)cc2)cn1 | inactive | inactive |
| CCOc1ccccc1OCC1CNCCO1 (centres undefined) | inactive | inactive |
| CN(C)C(=O)Nc1ccc(Cl)c(Cl)c1 | inactive | inactive |
| C[C@H](CCC(=O)O)[C@H]1CC[C@H]2[C@@H]3C(=O)C[C@@H]4CC(=O)CC[C@]4(C)[C@H]3CC(=O)[C@]12C | inactive | inactive |
| O=C(O)/C=C(\CC(=O)O)C(=O)O | inactive | inactive |
| C=C(C)C(=O)OCC(C)C | inactive | inactive |
| Cc1c(N)cccc1C(F)(F)F | inactive | inactive |

| SMILES | Potency [1] | Potency [2] |
| --- | --- | --- |
| C1CCOC1 | inactive | inactive |
| Cc1ccc(C)c(S(=O)(=O)O)c1 | inactive | inactive |
| CC1CCC(C(C)(C)O)CC1 (centres undefined) | inactive | inactive |
| O=C(O)Cc1cc(I)c(Oc2cc(I)c(O)c(I)c2)c(I)c1 | inactive | inactive |
| FC(F)(F)C(Cl)(Cl)Cl | inactive | inactive |
| O=C(NN1CCCC1)NS(=O)(=O)c1ccc(Cl)cc1 | inactive | inactive |
| CC1CC(C)C(=O)C1=O (centres undefined) | inactive | inactive |
| O=C1OC(=O)c2cc([N+](=O)[O-])ccc21 | inactive | inactive |
| O=C(O)[C@@H]1CSCN1 | inactive | inactive |
| Cc1nc2ccccc2s1 | inactive | inactive |
| CC1(CO)CN(c2ccccc2)NC1=O (centres undefined) | inactive | inactive |
| N[C@@H](Cc1c[nH]c2ccc(O)cc12)C(=O)O | inactive | inactive |
| CCn1c2ccccc2c2cc([N+](=O)[O-])ccc21 | inactive | inactive |
| CC(CC=O)CC(C)(C)C (centres undefined) | inactive | inactive |
| O=C(O)CCCCCCCCCCC(=O)O | inactive | inactive |
| CC1(C)COCN1 | inactive | inactive |
| CC(=O)OCCCc1ccccc1 | inactive | inactive |
| C=C(C)C(=O)OCCCCCCOC(=O)C(=C)C | inactive | inactive |
| CCCCC(CC)COS(=O)(=O)O (centres undefined) | inactive | inactive |
| CCc1ccccc1CC | inactive | inactive |
| Nc1cccc([N+](=O)[O-])c1 | inactive | inactive |
| Cc1ncc([N+](=O)[O-])n1C | inactive | inactive |
| COc1ccccc1OCC1CNC(=O)O1 (centres undefined) | inactive | inactive |
| CCCC(C)CO (centres undefined) | inactive | inactive |
| CCOC(N)=O | inactive | inactive |
| CCN(CC)C(C)CN1c2ccccc2Sc2ccccc21 (centres undefined) | inactive | inactive |
